Source: PubChem BioAssay (Tox21)
The source made the active and inactive calls. Calls come from the whole dose curve; as a rule, active = well fitted curve in the direction sought with a large enough effect in the repeat runs; inconclusive = weak or mixed curves; inactive = flat fitted curve, though single readings scatter.

Test: qHTS assay to test for compound auto fluorescence at 535 nm (green) in HepG2 cells (AID 720675)
Conditions: green autofluorescence 485/535 nm, 1 h; series mostly up to 91.3 µM; fluorescence, % of fluorescein control: at the top concentration
% is set by controls: 0 for no effect and ±100 for the full control effect.

SMILES | fluorescence, % of fluorescein control
CC(=O)SCC(CC(=O)c1ccc(C)cc1)C(=O)O (stereo unspecified) | -0.0958% [at 46 µM] (inactive)
CCCCCCC(=O)c1ccccc1 | 0.001% (inactive)
CC(=O)c1ccc2ccc3ccccc3c2c1 | -0.0044% (inactive)
CC(=O)OCC(=O)[C@@]1(O)CC[C@H]2[C@@H]3CCC4=CC(=O)C=C[C@]4(C)[C@H]3[C@@H](O)C[C@@]21C | -0.0031% [at 46 µM] (inactive)
CCCCCCCCS(=O)(=O)O | 0.045% (inactive)
COC(=O)c1c(C)cc(O)c(C)c1O | 0.0019% (inactive)
CCCCCCCCCCCCCCCC(=O)OC | -0.0233% [at 18.6 µM] (inactive)
COc1cc(NS(=O)(=O)c2ccc(N)cc2)ncn1 | 0.0032% [at 18.6 µM] (inactive)
O=S(=O)(O)c1cc(I)c(O)c2ncccc12 | -0.16% [at 46 µM] (inactive)
C[C@H]1COc2c(C3(N)CC3)c(F)cc3c(=O)c(C(=O)O)cn1c23 | -0.0616% [at 46 µM] (inactive)
CC(C)(O)CCCC1=CCC(C=O)CC1 (stereo unspecified) | -0.0189% [at 95.7 µM] (inactive)
C=CCN1CCc2nc(N)sc2CC1 | -0.0949% [at 46 µM] (inactive)
O=Cc1ccccc1S(=O)(=O)O | 0.0989% (inactive)
CC[C@@]1(c2ccccc2)NC(=O)N(C)C1=O | 0.0159% [at 46 µM] (inactive)
c1cc2ccc3ccc4ccc5cccc6c(c1)c2c3c4c56 | 0.0742% [at 3.72 µM] (inactive)
CCN1CCN(C(=O)N[C@@H](C(=O)N[C@@H]2C(=O)N3[C@@H]2SC(C)(C)[C@H]3C(=O)O)c2ccccc2)C(=O)C1=O | -0.177% [at 46 µM] (inactive)
O=C(O)Cc1c(Cl)ccc(Cl)c1Cl | -0.153% (inactive)
CC(C)(O)c1ccc(C(C)(C)O)cc1 | 3.5e-05% (inactive)
NC(=O)CC[C@@H](N)C(=O)O | -0.0085% [at 46 µM] (inactive)
CCCCCC(CC)OC(=O)CCCOc1ccc(Cl)cc1Cl (stereo unspecified) | 0.0894% (inactive)
O=C(O)/C=C(\CC(=O)O)C(=O)O | -0.0589% [at 46 µM] (inactive)
